Data on 31 compounds can be found in PubChem BioAssay.

The structures appear in SMILES notation. Potency and affinity values are given separately. Unmarked numbers belong to inactive results.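 How the source made its calls, unless noted: active means primary screen activator hit with a dose response curve and TRPC4 channel activation at any tested dose; inactive means no activation, no dose response, or not a primary hit.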

In the first assay the target is Short transient receptor potential channel 4 (Mus musculus) (UniProt Q9QUQ5). Put plainly: mouse TRPC4 channel activators, dose response, cell-based, HEK293 TRPC4/mu-opioid, Fluo-4 calcium (AID 434937). Conditions: HEK293 TRPC4 cells, Fluo-4 calcium fluorescence ratio; series mostly up to 20 µM; activation ratio: at the top concentration.
Chain of Short transient receptor potential channel 4 (Mus musculus) (Q9QUQ5 whole entry, looked up): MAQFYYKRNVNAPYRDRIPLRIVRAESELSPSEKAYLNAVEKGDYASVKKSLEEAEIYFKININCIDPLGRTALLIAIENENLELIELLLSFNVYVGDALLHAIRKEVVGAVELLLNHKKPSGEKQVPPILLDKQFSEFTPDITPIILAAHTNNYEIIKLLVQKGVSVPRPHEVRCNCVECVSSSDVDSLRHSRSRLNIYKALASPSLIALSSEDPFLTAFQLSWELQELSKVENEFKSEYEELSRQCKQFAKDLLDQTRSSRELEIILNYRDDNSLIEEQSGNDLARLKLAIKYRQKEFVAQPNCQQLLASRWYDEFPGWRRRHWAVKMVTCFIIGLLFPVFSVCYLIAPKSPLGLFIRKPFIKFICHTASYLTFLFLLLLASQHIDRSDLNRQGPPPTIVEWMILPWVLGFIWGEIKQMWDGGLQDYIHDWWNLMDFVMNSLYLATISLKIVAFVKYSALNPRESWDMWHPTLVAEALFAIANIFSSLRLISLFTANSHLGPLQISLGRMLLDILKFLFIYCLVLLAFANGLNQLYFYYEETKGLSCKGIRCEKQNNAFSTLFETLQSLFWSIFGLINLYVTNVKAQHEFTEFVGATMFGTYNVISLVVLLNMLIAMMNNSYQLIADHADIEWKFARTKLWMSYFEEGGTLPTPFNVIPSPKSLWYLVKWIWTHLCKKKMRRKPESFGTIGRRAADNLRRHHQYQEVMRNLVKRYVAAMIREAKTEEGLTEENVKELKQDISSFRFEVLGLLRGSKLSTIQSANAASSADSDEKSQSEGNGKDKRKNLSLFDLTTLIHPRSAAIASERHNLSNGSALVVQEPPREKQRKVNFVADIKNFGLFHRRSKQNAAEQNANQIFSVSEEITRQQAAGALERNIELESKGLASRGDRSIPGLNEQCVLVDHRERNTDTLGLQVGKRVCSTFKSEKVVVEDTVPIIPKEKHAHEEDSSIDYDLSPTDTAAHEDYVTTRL
As to `Clc1ccc(OCC#CCN2CCCC2)cc1`, the “activation ratio” value was 54.5.
As to `CN(CCOc1ccc(C=C2C(=O)NC(=O)NC2=O)cc1)c1ccccn1`, the “activation ratio” value is 21.7.
Still for that read-out and setting: the same measure for `CCN1CC2C3CCC(C)(O3)C2C1` (configuration not stated): 0.5; for `CC(C)CNc1c2c(nc3ccccc13)CCC2`: 2.14.
Turning to `COC(=O)C1=C(c2cc3ccccc3s2)C[C@@H]2CC[C@H]1N2C(=O)NCCO`, the “activation ratio” value is 0.08.
With `Cc1ccc(-c2cc(-c3ccccc3)cc(-c3ccccc3)[n+]2-c2ccccc2)cc1`, the “activation ratio” value is 12.
In the case of `Nc1ccccc1-[n+]1c(-c2ccccc2)cc(-c2ccccc2)cc1-c1ccccc1`, the “activation ratio” value was 22.3.
For the compound `Clc1ccc2c(c1)C(c1ccccc1Cl)=NCc1nnc(N3CCN(CCOc4ccccc4)CC3)n1-2`, the “activation ratio” value is 6.59.
As for `Cc1ccccc1CN1CCNCC1`, the “activation ratio” value is 0.96.
The same measure, in the same setting: the figure for `CN1CCN(Cc2cc(=O)n3ccsc3n2)CC1` is 14.3; for `CCC1=Nc2cc(C(=O)N3CCC4(CC3)OCCO4)ccc2Sc2ccc(Br)cc21` it is 22.3.
On the same count and under the same terms, the same measure for `CCCCN1C(=O)NC(=O)C2(Cc3c(nc4c(C)cccn4c3=O)N3CCc4ccccc4C32)C1=O` (configuration not stated): 11.
For the compound `C=CCOC(=O)C1=C(C)OC(N)=C(C#N)[C@@]12C(=O)N(CC(N)=O)c1ccccc12`, the “activation ratio” value was 0.36.
The same measure, in the same setting: the same measure for `FC(F)(F)c1ccc(CN2CCNCC2)cc1`: 61.9.
As for `Clc1ccc(N2CCNCC2)nn1`, the “activation ratio” value is 17.3.
Still for that read-out and setting: the figure for `O=[N+]([O-])c1ccc(N2CCNCC2)cc1N1CCCCCC1` is 17.8; for `C#CCN1C(=O)C2(C(C#N)=C(N)OC(C)=C2C(=O)OCc2ccccc2)c2ccccc21` (configuration not stated) it is -0.6; for `Cc1ccc(-c2nc(N(C)C3CCN(C)CC3)c3ccccc3n2)cc1` it is 28.8.
Same read-out and setting: the figure for `c1ccc2nc(OCCN3CC3)ccc2c1` is 3.64; for `Cc1cc(OC(C)C(=O)NCc2ccncc2)c2c3c(c(=O)oc2c1)CCCC3` (configuration not stated) it is -0.83.
The same measure, in the same setting: the figure for `CCNCCNc1ccc([N+](=O)[O-])c2cccnc12` is 8.79; for `CN(C)CCn1cnc2ccccc21` it is 14.5; for `COC(=O)C(O)(c1ccc(NC(=S)NC(=O)c2ccc(Cl)cc2Cl)c(C)c1)C(F)(F)F` (configuration not stated) it is 0.37.
As for `COc1ccc(C(=O)C2CN(C)CC2c2ccc(Cl)cc2)cc1` (configuration not stated), the “activation ratio” value is 5.07.
Same read-out and setting: the same measure for `CC(Cc1ccccc1)NCC(=O)Nc1cc(N(C)C)nc2ccccc12` (configuration not stated): -2.8; for `Nc1c([N+](=O)[O-])cc(F)c(N2CCNCC2)c1Br`: 3.08.
Still for that read-out and setting: the figure for `Oc1c(Br)cc(Br)cc1CN1CCN(Cc2ccccc2)CC1` is 44.2.
On the same count and under the same terms, the same measure for `CCNc1cc(N2CCNCC2)ccc1[N+](=O)[O-]`: 8.48; for `CCn1ccnc1CN1CCCC(C(=O)c2cccc(C(F)(F)F)c2)C1` (configuration not stated): -0.16; for `CCc1ccc(OCCCN=C(C)c2c(O)n(C)c(=O)n(C)c2=O)cc1`: -0.38.
With `Cc1cccc(N=Cc2c(O)n(-c3ccccc3C)c(=O)[nH]c2=O)c1`, the “activation ratio” value is 2.43.

For a further assay the target is unchanged. The experiment in a line: TRPC4 positive allosteric modulators, dose response, cell-based, HEK293 TRPC4/mu-opioid, Fluo-4 calcium, EC20 DAMGO (AID 434941;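 active means earlier screen potentiator hit that boosts the TRPC4 ion channel at some dose, with a dose response; inactive means no potentiation, no dose response, or not a prior hit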;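 further: calcium entry triggered by an EC20 dose of DAMGO at the co-expressed mu-opioid receptor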). Conditions: HEK293 TRPC4/mu-opioid cells, Fluo-4 calcium fluorescence; series mostly up to 20 µM; potentiation ratio: at the top concentration.
On to `Clc1ccc(OCC#CCN2CCCC2)cc1`, for which the “potentiation ratio” value was -1.09.
Still for that read-out and setting: the same measure for `CN(CCOc1ccc(C=C2C(=O)NC(=O)NC2=O)cc1)c1ccccn1`: -5.77; for `CCN1CC2C3CCC(C)(O3)C2C1` (configuration not stated): 1.92.
The same measure, in the same setting: the figure for `CC(C)CNc1c2c(nc3ccccc13)CCC2` is 0.98.
Same read-out and setting: the figure for `COC(=O)C1=C(c2cc3ccccc3s2)C[C@@H]2CC[C@H]1N2C(=O)NCCO` is 1.39; for `Cc1ccc(-c2cc(-c3ccccc3)cc(-c3ccccc3)[n+]2-c2ccccc2)cc1` it is 11.
With `Nc1ccccc1-[n+]1c(-c2ccccc2)cc(-c2ccccc2)cc1-c1ccccc1`, the “potentiation ratio” value is -6.69.
On the same count and under the same terms, the figure for `Clc1ccc2c(c1)C(c1ccccc1Cl)=NCc1nnc(N3CCN(CCOc4ccccc4)CC3)n1-2` is -2.28.
Same read-out and setting: the figure for `Cc1ccccc1CN1CCNCC1` is 3.67.
The same measure, in the same setting: the figure for `CN1CCN(Cc2cc(=O)n3ccsc3n2)CC1` is 25; for `CCC1=Nc2cc(C(=O)N3CCC4(CC3)OCCO4)ccc2Sc2ccc(Br)cc21` it is -14.9.
With `CCCCN1C(=O)NC(=O)C2(Cc3c(nc4c(C)cccn4c3=O)N3CCc4ccccc4C32)C1=O` (configuration not stated), the “potentiation ratio” value was 6.29.
The same measure, in the same setting: the same measure for `C=CCOC(=O)C1=C(C)OC(N)=C(C#N)[C@@]12C(=O)N(CC(N)=O)c1ccccc12`: 14.2; for `FC(F)(F)c1ccc(CN2CCNCC2)cc1`: 2.36.
As to `Clc1ccc(N2CCNCC2)nn1`, the “potentiation ratio” value was -7.71.
The same measure, in the same setting: the figure for `O=[N+]([O-])c1ccc(N2CCNCC2)cc1N1CCCCCC1` is -21.5.
Still for that read-out and setting: the same measure for `C#CCN1C(=O)C2(C(C#N)=C(N)OC(C)=C2C(=O)OCc2ccccc2)c2ccccc21` (configuration not stated): 7.96.
For the compound `Cc1ccc(-c2nc(N(C)C3CCN(C)CC3)c3ccccc3n2)cc1`, the “potentiation ratio” value was -44.9.
On the same count and under the same terms, the same measure for `c1ccc2nc(OCCN3CC3)ccc2c1`: 4.64.
Still for that read-out and setting: the figure for `Cc1cc(OC(C)C(=O)NCc2ccncc2)c2c3c(c(=O)oc2c1)CCCC3` (configuration not stated) is 0.28.
On the same count and under the same terms, the same measure for `CCNCCNc1ccc([N+](=O)[O-])c2cccnc12`: 5.7.
With `CN(C)CCn1cnc2ccccc21`, the “potentiation ratio” value is -5.95.
The same measure, in the same setting: the figure for `COC(=O)C(O)(c1ccc(NC(=S)NC(=O)c2ccc(Cl)cc2Cl)c(C)c1)C(F)(F)F` (configuration not stated) is 0.34.
As to `COc1ccc(C(=O)C2CN(C)CC2c2ccc(Cl)cc2)cc1` (configuration not stated), the “potentiation ratio” value is -1.49.
Same read-out and setting: the same measure for `CC(Cc1ccccc1)NCC(=O)Nc1cc(N(C)C)nc2ccccc12` (configuration not stated): 2.09.
The same measure, in the same setting: the same measure for `Nc1c([N+](=O)[O-])cc(F)c(N2CCNCC2)c1Br`: -0.4; for `Oc1c(Br)cc(Br)cc1CN1CCN(Cc2ccccc2)CC1`: 1.01; for `CCNc1cc(N2CCNCC2)ccc1[N+](=O)[O-]`: 0.05.
On to `CCn1ccnc1CN1CCCC(C(=O)c2cccc(C(F)(F)F)c2)C1` (configuration not stated), for which the “potentiation ratio” value was 0.72.
Take `CCc1ccc(OCCCN=C(C)c2c(O)n(C)c(=O)n(C)c2=O)cc1`: the “potentiation ratio” value was 14.1.
Regarding `Cc1cccc(N=Cc2c(O)n(-c3ccccc3C)c(=O)[nH]c2=O)c1`, the “potentiation ratio” value was 48.9.
